Test [1] can be described thus: NCI Yeast Anticancer Drug Screen. Data for the rad50 strain (AID 155).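 Further: 0% = growth of vehicle-only cultures of the same strain.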 The note with it: S. cerevisiae rad50 strain growth inhibition, stronger effect = higher value. The gist of the method: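 Readout: growth inhibition relative to vehicle-treated cultures. Compound exposure was carried out in a genetically defined yeast strain deficient in DNA damage repair.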
A short description of test [2]: NCI Yeast Anticancer Drug Screen. Data for the mec2-1 strain (AID 157). As to conditions: S. cerevisiae mec2-1 strain, stronger effect = higher value. In short, it runs like this:
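Cells of the genetically defined mec2-1 yeast strain are incubated with test compound. Inhibition of growth is calculated against vehicle-treated controls.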

Test [3] is described as follows: NCI Yeast Anticancer Drug Screen. Data for the sgs1 mgt1 strain (AID 161).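 Further: 0% = growth of cultures given vehicle only.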 As to conditions: S. cerevisiae sgs1 mgt1 strain, stronger effect = higher value. In short, it runs like this:
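Test agents were incubated with a DNA-repair-mutant yeast strain. Growth was then read and compared against vehicle-treated controls.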

A short description of test [4]: NCI Yeast Anticancer Drug Screen. Data for the cln2 rad14 strain (AID 165).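 Further: 0% = growth equal to vehicle treated cultures.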 The note with it: S. cerevisiae cln2 rad14 strain, stronger effect = higher value. The gist of the method:
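The screen exposed genetically defined yeast (cln2 rad14) to test compounds and scored growth inhibition relative to vehicle-treated controls.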

Test [5] is described as follows: NCI Yeast Anticancer Drug Screen. Data for the bub3 strain (AID 167). The note with it: S. cerevisiae bub3 mutant strain, stronger effect = higher value. In short, it runs like this: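 Readout: yeast growth inhibition, expressed relative to vehicle-only wells. The test organism is a mutant strain from a panel with lesions in DNA repair or checkpoint genes.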
Test [6] in a line: NCI Yeast Anticancer Drug Screen. Data for the mlh1 rad18 strain (AID 175). The note with it: S. cerevisiae mlh1 rad18 strain growth inhibition, stronger effect = higher value. In short, it runs like this: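 Compound-treated yeast growth, normalised to vehicle controls. Strain bears defined DNA repair mutations.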
Where [7] appears, read: at 5.0 µM (retest, dose inferred, filed as 0.5).
The mark [8] stands for this setting: at 50.0 µM (retest, dose inferred, filed as 5.0).

This is part of a sample that, as a whole, favours compounds with a hit. Of some 79,000 tested, about 15% had one in any assay. Values without a mark were called inactive. Activity calls are given as the source filed them. No stated cut-off is given here; in the data, active means growth inhibition above about 70%; inactive means the rest.

Regarding `O=C(OCC1OC(OCC(OC(=O)c2ccccc2)C(OC(=O)c2ccccc2)C(OC(=O)c2ccccc2)c2cnn(-c3ccccc3)n2)C(OC(=O)c2ccccc2)C(OC(=O)c2ccccc2)C1OC(=O)c1ccccc1)c1ccccc1` (stereo not given), the growth inhibition in test [1] (setting [7]) was -6%; in test [1] (setting [8]), -1%; in test [1] (at 50.0 µM), 97.5% (active); in test [2] (setting [7]), -14%; in test [2] (setting [8]) it was -21%; in test [2] (at 50.0 µM), 94.8% (active). Besides, the growth inhibition in test [3] (setting [7]) is -1%; in test [3] (setting [8]) it was -6%; in test [3] (at 50.0 µM) it was 98% (active); in test [4] (setting [7]) it was 6%; in test [4] (setting [8]) it was 7%; in test [4] (at 50.0 µM), 98.6% (active). Also, the growth inhibition is -12% in test [5] (setting [7]); 4% in test [5] (setting [8]); 96.8% (active) in test [5] (at 50.0 µM); -4% in test [6] (setting [7]); -10% in test [6] (setting [8]); 97.7% (active) in test [6] (at 50.0 µM).
Turning to `CC(C)c1ccc2c(c1)CC[C@H]1[C@](C)(CN)CCC[C@]21C`, the growth inhibition in test [1] (setting [7]) is 3%; in test [1] (setting [8]), 98% (active); in test [1] (at 50.0 µM), 98.8% (active); in test [2] (setting [7]) it was 2%; in test [2] (setting [8]), 98% (active); in test [2] (at 50.0 µM) it was 89.2% (active). For the same compound, the growth inhibition was 11% in test [3] (setting [7]); 99% (active) in test [3] (setting [8]); 99.7% (active) in test [3] (at 50.0 µM); 3% in test [4] (setting [7]); 97% (active) in test [4] (setting [8]); 91.8% (active) in test [4] (at 50.0 µM). Also, the growth inhibition was 7% in test [5] (setting [7]); 99% (active) in test [5] (setting [8]); 90% (active) in test [5] (at 50.0 µM); -9% in test [6] (setting [7]); 98% (active) in test [6] (setting [8]); 98.4% (active) in test [6] (at 50.0 µM).
Turning to `CC(C)N=C(NC(C)C)SCCCCCCSC(=NC(C)C)NC(C)C`, the growth inhibition is 2% in test [1] (setting [7]); -2% in test [1] (setting [8]); 12.3% in test [1] (at 50.0 µM); -1% in test [2] (setting [7]); 1% in test [2] (setting [8]); -17.2% in test [2] (at 50.0 µM). The growth inhibition in test [3] (setting [7]) is -7%; in test [3] (setting [8]), 1%; in test [3] (at 50.0 µM), 2.4%; in test [4] (setting [7]), -6%; in test [4] (setting [8]) it was -1%; in test [4] (at 50.0 µM) it was 76.2% (active). In addition, the growth inhibition is 3% in test [5] (setting [7]); -2% in test [5] (setting [8]); -16.2% in test [5] (at 50.0 µM); -1% in test [6] (setting [7]); -5% in test [6] (setting [8]); 6.9% in test [6] (at 50.0 µM).
With `C(=N\Nc1c2ccccc2nc2ccccc12)/c1ccc2c(c1)OCO2`, the growth inhibition is 0% in test [1] (setting [7]); 97% (active) in test [1] (setting [8]); 99.3% (active) in test [1] (at 50.0 µM); 7% in test [2] (setting [7]); 99% (active) in test [2] (setting [8]); 84.8% (active) in test [2] (at 50.0 µM). Moreover, the growth inhibition in test [3] (setting [7]) was 0%; in test [3] (setting [8]), 99% (active); in test [3] (at 50.0 µM), 99.4% (active); in test [4] (setting [7]), 2%; in test [4] (setting [8]) it was 89% (active); in test [4] (at 50.0 µM) it was 82% (active). For the same compound, the growth inhibition in test [5] (setting [7]) is -11%; in test [5] (setting [8]) it was 93% (active); in test [5] (at 50.0 µM) it was 99.2% (active); in test [6] (setting [7]) it was 1%; in test [6] (setting [8]), 98% (active); in test [6] (at 50.0 µM), 99.3% (active).
In the case of `CN(C)CCCNc1c2ccccc2nc2ccc(F)cc12`, the growth inhibition in test [1] (setting [7]) was 0%; in test [1] (setting [8]), 24%; in test [1] (at 50.0 µM), 27.2%; in test [2] (setting [7]), -8%; in test [2] (setting [8]), 26%; in test [2] (at 50.0 µM), 24.4%. The growth inhibition in test [3] (setting [7]) is 6%; in test [3] (setting [8]), 24%; in test [3] (at 50.0 µM), 15.2%; in test [4] (setting [7]), 8%; in test [4] (setting [8]), 21%; in test [4] (at 50.0 µM) it was 81.8% (active). Further, the growth inhibition is 0% in test [5] (setting [7]); 6% in test [5] (setting [8]); 42.5% in test [5] (at 50.0 µM); 14% in test [6] (setting [7]); 27% in test [6] (setting [8]); 36.8% in test [6] (at 50.0 µM).
In the case of `O=Cc1cc([N+](=O)[O-])ccc1O`, the growth inhibition in test [1] (setting [7]) is 95% (active); in test [1] (setting [8]), 99% (active); in test [1] (at 50.0 µM), 93.8% (active); in test [2] (setting [7]), 98% (active); in test [2] (setting [8]) it was 99% (active); in test [2] (at 50.0 µM), 96.7% (active). In addition, the growth inhibition in test [3] (setting [7]) is 86% (active); in test [3] (setting [8]), 99% (active); in test [3] (at 50.0 µM) it was 98.5% (active); in test [4] (setting [7]) it was 96% (active); in test [4] (setting [8]), 99% (active); in test [4] (at 50.0 µM), 74.2% (active). The growth inhibition in test [5] (setting [7]) was 97% (active); in test [5] (setting [8]), 99% (active); in test [5] (at 50.0 µM) it was 94.8% (active); in test [6] (setting [7]) it was 98% (active); in test [6] (setting [8]) it was 99% (active); in test [6] (at 50.0 µM), 97% (active).
With `Nc1nc(-c2ccc3c(c2)Sc2ccccc2O3)cs1`, the growth inhibition in test [1] (setting [7]) was 18%; in test [1] (setting [8]), 99% (active); in test [1] (at 50.0 µM) it was 67.6%; in test [2] (setting [7]), 39%; in test [2] (setting [8]) it was 100% (active); in test [2] (at 50.0 µM) it was 65.3%. Further, the growth inhibition in test [3] (setting [7]) is 57%; in test [3] (setting [8]), 99% (active); in test [3] (at 50.0 µM), 91.3% (active); in test [4] (setting [7]), 7%; in test [4] (setting [8]), 99% (active); in test [4] (at 50.0 µM), 78.1% (active). The growth inhibition in test [5] (setting [7]) was 11%; in test [5] (setting [8]) it was 99% (active); in test [5] (at 50.0 µM), 86.7% (active); in test [6] (setting [7]) it was 57%; in test [6] (setting [8]), 99% (active); in test [6] (at 50.0 µM), 93.7% (active).
In the case of `c1ccc(OCCN2CCN(CCOc3ccccc3)CC2)cc1`, the growth inhibition in test [1] (setting [7]) is 21%; in test [1] (setting [8]) it was 29%; in test [1] (at 50.0 µM), 71.7% (active); in test [2] (setting [7]), 31%; in test [2] (setting [8]) it was 45%; in test [2] (at 50.0 µM), 32.2%. The growth inhibition in test [3] (setting [7]) was 41%; in test [3] (setting [8]), 55%; in test [3] (at 50.0 µM), 67.1%; in test [4] (setting [7]) it was 45%; in test [4] (setting [8]), 47%; in test [4] (at 50.0 µM), 76.4% (active). The growth inhibition is 43% in test [5] (setting [7]); 53% in test [5] (setting [8]); 56.7% in test [5] (at 50.0 µM); 44% in test [6] (setting [7]); 61% in test [6] (setting [8]); 44.1% in test [6] (at 50.0 µM).
As for `CC#CC#C/C=C1/C=CC(=O)O1`, the growth inhibition in test [1] (setting [7]) is 2%; in test [1] (setting [8]), 80% (active); in test [1] (at 50.0 µM) it was 27.4%; in test [2] (setting [7]), 3%; in test [2] (setting [8]) it was 66%; in test [2] (at 50.0 µM), 33.5%. Moreover, the growth inhibition in test [3] (setting [7]) is 1%; in test [3] (setting [8]), 62%; in test [3] (at 50.0 µM) it was 42.2%; in test [4] (setting [7]) it was -1%; in test [4] (setting [8]), 26%; in test [4] (at 50.0 µM), -16.8%. Besides, the growth inhibition in test [5] (setting [7]) is 3%; in test [5] (setting [8]), 59%; in test [5] (at 50.0 µM), 13.5%; in test [6] (setting [7]) it was 0%; in test [6] (setting [8]), 84% (active); in test [6] (at 50.0 µM) it was 75% (active).
Consider `COc1ccc(C(=O)C(Br)CS(=O)(=O)c2ccc(C)cc2)cc1` (stereo not given), for which the growth inhibition in test [1] (setting [7]) was 56%; in test [1] (setting [8]), 99% (active); in test [1] (at 50.0 µM), 99% (active); in test [2] (setting [7]), 36%; in test [2] (setting [8]) it was 99% (active); in test [2] (at 50.0 µM), 99.4% (active). Besides, the growth inhibition was 71% (active) in test [3] (setting [7]); 99% (active) in test [3] (setting [8]); 99.4% (active) in test [3] (at 50.0 µM); 18% in test [4] (setting [7]); 98% (active) in test [4] (setting [8]); 97.8% (active) in test [4] (at 50.0 µM). In addition, the growth inhibition was 47% in test [5] (setting [7]); 98% (active) in test [5] (setting [8]); 99.1% (active) in test [5] (at 50.0 µM); 48% in test [6] (setting [7]); 98% (active) in test [6] (setting [8]); 99% (active) in test [6] (at 50.0 µM).
